Sampled rows, rich in hits. Any-hit rate of the full collection: about 19%.
Pf growth 48h – Primary qHTS for delayed death inhibitors of the malarial parasite plastid, 48 hour incubation. P. falciparum luciferase growth in erythrocytes, 48 h. AID 504832, 2011. 310,000 tested, 5.9% active. Potency, µM (titrated, usually from 28.7 µM), without a hit: at the highest dose activity change, negative = inhibition, most hits filed as inhibitors; further: potency means the concentration at half of the fitted maximal effect; on the % scale 0 is the no-effect control and ±100 the full control effect
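In quantitative HTS format, infected erythrocytes bearing luciferase-reporter parasites were treated for a single generation at 37 C. Luminescence after adding detection reagent served as the growth measure.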
LASV entry inh – qHTS for Inhibitors of binding or entry into cells for Lassa Virus. Lassa virus pseudotype entry inhibition, cell reporter. Potency, µM (doses to about 37.9 µM), for inactives: at the top dose activity change, negative = inhibition, most hits filed as inhibitors. 300,000 tested, 1.2% active; calls by dose curve; tested in HEK293 cells; further: potency means the concentration at half of the fitted maximal effect; on the % scale 0 is the no-effect control and ±100 the full control effect; nearly all actives have a fitted effect of over 50% in size
Shiga inhibitor – A qHTS for Small Molecule Inhibitors of Shiga Toxin; Vero cells, Shiga toxin protein synthesis inhibition reporter; inhibition, % at 38.7 µM; 290,000 tested, 9.2% active; AID 2315, 2010; in the data active means inhibition mostly above about 28%, no sharp cut-off; inactive means mostly below about 43%; further: 0% is about no effect
Marburg entry inh – qHTS for inhibitors of binding or entry into cells for Marburg Virus; Marburg virus pseudotyped entry inhibition, cell reporter; 300,000 tested, 1.8% active; Potency, µM (doses to about 37.8 µM), for the others: top-dose activity change, negative = inhibition, usual class: inhibitors; AID 540276, 2011; calls by dose curve; tested in HEK293 cells; further: potency means the concentration at half of the fitted maximal effect; on the % scale 0 is the no-effect control and ±100 the full control effect
CHX counter – Cycloheximide Counterscreen for Small Molecule Inhibitors of Shiga Toxin. cell reporter, cycloheximide protein synthesis inhibition counterscreen. max response, %. 300,000 tested, 12% active. AID 2314, 2010; in the data active means max response mostly above about 13%, no sharp cut-off; inactive means mostly below about 14%; further: read at 38.3 µM for the half of the compounds with a filed dose; 0% is about no effect
Pf growth 96h – Primary qHTS for delayed death inhibitors of the malarial parasite plastid, 96 hour incubation | P. falciparum luciferase reporter growth, 96 h | 320,000 tested, 6.9% active | AID 504834, 2011 | Potency, µM (series often up to 28.7 µM), for inactives: at the highest dose activity change, negative = inhibition, hits mostly inhibitors; further: potency means the concentration at half of the fitted maximal effect; on the % scale 0 is the no-effect control and ±100 the full control effect
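Delayed-death screen, second-generation endpoint: infected erythrocytes, 2% hematocrit, 0.05% parasitemia final; 96 hours at 37 C, 5% CO2; luciferase detection reagent; luminescence decrease equals reduced growth.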
* hit, by the source's call; i = inactive; ? = inconclusive; · = no result given; + = active, no number; [ ] = remark or other dose. Unless noted, the call rests on the fitted dose curve; in most records, active means well fitted inhibition curve with a large enough effect; inconclusive means small, poorly fitted or top-dose-only effect, or another doubt; inactive means no such curve, though single readings can be large or run the other way.

SMILES	Pf growth 48h	LASV entry inh	Shiga inhibitor	Marburg entry inh	CHX counter	Pf growth 96h
Cc1cc(CN(C)Cc2ccc(OCC(O)CN(C)Cc3ccccc3)cc2)on1 (stereo not drawn)	-15.2%	-1.6%[46.1 µM]	-8.0	?	-1.6	?
Cc1ccc(CNC(=O)c2cccc(S(C)(=O)=O)c2)cc1	6.5%	4.8%	-21.3	23.9%	13.0	·
COc1ccc(N(CC(=O)Nc2ccccc2C)S(=O)(=O)c2c(C)[nH]c(=O)[nH]c2=O)cc1	-5.8%	·	-1.3	·	2.2	-8.9%
NS(=O)(=O)c1cc(C(=O)N=Nc2c(O)[nH]c3ccccc23)ccc1Cl	10.4µM*	-0.4%	11.7	-14.3%	7.0	1.47µM*
Nc1ccccc1C(=O)Nc1nccs1	105.3%	23.3%[46.1 µM]	61.7*	-13.5%[46.1 µM]	44.7*	-6.3%
C/C(=N\NC(=O)COc1ccc(C(C)(C)C)cc1)c1ccc(-n2ccnc2)cc1	-78.1%	?	31.4	7.9%	31.3*	10.4µM*
CCC(=O)N(CCC1(c2ccccc2OC)CCOC(C(C)C)C1)Cc1ccco1 (stereo not drawn)	10.4µM*	-21.6%	30.5	?	26.3*	10.4µM*
CCOc1ccc(OCc2ccc(C(=O)N3CCOCC3)cc2)cc1	75.2%	26.8%	44.4*	-5.5%	36.2*	69.0%
COC(=O)/C(N=Nc1c(C)n(C)n(-c2ccccc2)c1=O)=C(\C)O	17.6%	-10.5%	-3.3	3.3%	0.3	0.0%
CC(=O)Nc1ccc(N=Cc2nc(-c3ccc(C)cc3)oc2O)cc1	7.8%	-12.9%	18.2	-5.7%	3.1	?
COc1ccc(CCNC2CC(=O)N(CCc3ccc(OC)c(OC)c3)C2=O)cc1OC (stereo not drawn)	-13.5%	27.0%	27.6	-17.5%	11.8	198.7%
COc1ccc2oc(C(=O)NCc3ccccc3CN3CCCC3)c(C)c2c1	11.7µM*	·	·	·	·	?
COc1ccc(Oc2coc3cc(OC(=O)/C=C/c4ccc(F)cc4)ccc3c2=O)cc1	?	-0.1%	20.8	16.1%	-1.7	4.15µM*
COc1ccc(-c2csc(NC(=O)CCN3C(=O)C4CC=CCC4C3=O)n2)cc1OC (stereo not drawn)	10.4µM*	·	·	·	·	?
O=C(N/N=C/c1cccnc1)c1ccc2c(c1)OCCO2	77.9%	?	42.3*	-2.0%	41.6*	45.6%
Cc1cccc(-n2ncc3c(NCc4ccccc4)ncnc32)c1	47.2%	·	+	·	28.6*	-3.9%
Cc1ccc(CN(CC(=O)NCc2ccc3c(c2)OCO3)C(=O)c2csnn2)cc1	4.0%	-25.1%[46.1 µM]	-5.6	-23.2%[46.1 µM]	-1.2	6.7%
CC1C(=O)NN=C1C(=O)N/N=C/c1ccco1 (stereo not drawn)	53.2%	8.0%	47.6*	6.2%[46.1 µM]	53.3*	?
Clc1ccc(CN=C2Nc3ccccc3CS2)cc1	209.1%	?	64.1*	3.6%	33.7*	i
COc1ccc(NC(=O)N(C2CCCCC2)C(C)c2cccnc2)c(OC)c1 (stereo not drawn)	?	7.3%	-13.6	-0.2%	-4.0	100.2%
O=C(Oc1cccc(/C=N/Nc2nc(Nc3ccccc3)nc(N3CCOCC3)n2)c1)c1ccco1	?	?	22.5*	?	13.3*	6.1%
COC(=O)c1c(C)n(Cc2ccco2)c2ccc(O)cc12	18.9%	-2.4%	-6.5	-17.1%	5.8	·
Cn1c(-c2nnn(-c3ccc(F)cc3)n2)cc2ccccc21	324.3%	·	65.1*	·	54.8*	87.2%
O=C(N/N=C/c1cc(Br)ccc1O)c1cccc(N2CCCC2=O)c1	?	?	25.7	23.1µM*	0.5	?
COc1cccc(/C=N/NC(=O)CSCC(=O)Nc2ccccc2)c1O	?	?	-23.0	20.6µM*	-4.0	?
SMILES	Pf growth 48h	LASV entry inh	Shiga inhibitor	Marburg entry inh	CHX counter	Pf growth 96h
COC(=O)c1cc(OC)c(OC)cc1NC(=O)c1ccc(OC)cc1	3.0%	-19.8%	-4.1	-1.5%	-3.8	32.8%
CC(C)c1onc(C(=O)NCc2ccccn2)c1[N+](=O)[O-]	?	-11.6%[46.1 µM]	-3.5	-11.7%[46.1 µM]	10.1	2.4%
O=C1OC(c2ccccc2)=N/C1=C\C=C\c1ccco1	13.5%	2.8%[46.1 µM]	-8.4	-6.1%[46.1 µM]	1.5	18.9%
COc1ccc2c(c1)[nH]c1c(=O)n(Cc3ccncc3)cnc12	-6.0%	·	15.4	·	-2.0	-3.6%
O=C(NCc1ccccc1)Nc1cccn(Cc2ccc(F)cc2)c1=O	12.5%	?	-3.4	?	9.2	21.8%
Cc1cc(C(=O)OCC(=O)N2CCc3ccccc32)c(C)o1	97.1%	?	37.0	3.7%	25.1*	·
CC(C)CC(NC(=O)C1CCCN1C(=O)CNC(=O)OCc1ccccc1)C(=O)O (stereo not drawn)	7.4%	·	3.4	·	-5.6	-6.8%
COc1ccccc1NS(=O)(=O)c1cc(NC(C)=O)ccc1N1CCCCC1	-29.3%	·	-7.8	?	-1.4	9.28µM*
O=C(CSCSCC(=O)Nc1ccc2c(c1)OCO2)Nc1ccc2c(c1)OCO2	?	-2.4%	25.5	?	6.4	-19.0%
Cc1nc(SCCOc2ccccc2)[nH]c(=O)c1Cc1ccccc1	31.7%	-25.9%	-0.6	-22.5%[14.2 µM]	-1.4	170.1%
CCOC(=O)c1ccccc1NC(=O)c1cccc([N+](=O)[O-])c1	-14.6%	7.1%[46.1 µM]	1.4	?	-1.3	1.6%
CN1C(=O)C(O)(c2nnc(-c3ccccc3)o2)c2ccccc21 (stereo not drawn)	113.6%	3.9%	46.3	17.5%[46.1 µM]	18.5*	25.4%
Cc1occc1C(=O)N/N=C/c1ccccn1	?	·	75.0*	·	38.1*	30.5%
CCN(CC)C(=O)c1ccc(-c2nnc(Nc3cccc(O)c3)c3ccccc23)cc1	2.94µM*	·	·	·	0.7	-13.0%
Cc1cc(C)n(S(=O)(=O)c2ccc(C(C)(C)C)cc2)n1	?	3.3%	5.9	-3.1%	1.0	·
COc1ccc(OCC(=O)NCCCCCCNC(=O)COc2ccc(OC)cc2)cc1	-14.5%	-4.6%[46.1 µM]	-3.8	12.0%[46.1 µM]	-1.0	2.94µM*
Cc1nn(CC(=O)NCc2ccco2)c(=O)c2cc3ccccc3n12	·	-6.0%[46.1 µM]	·	?	·	·
O=C(Nc1ccc(Br)cn1)c1ccc(Br)s1	144.4%	?	107.9*	?	61.7*	244.7%
OCC1(Cc2ccc(Cl)cc2)CCN(CCCc2ccccc2)CC1	?	?	-19.5	?	-0.3	3.0%
NC(=O)C1CCN(C(=O)COc2cccc3ccccc23)CC1	·	13.4%	-8.9	10.8%	-2.1	-4.4%

Compound activity from PubChem.
